Compounds with a hit are over-represented: about 2.8% of the library has one in this group of screens.
TRPM1 prom inh: MITF TRPM1 promoter inhibition in SK-MEL-5 cells; SK-MEL-5 TRPM1 promoter luciferase, 24 h; inhibition, % at 12.5 µM; 0.83% of 330,000 active; AID 488899;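 active = mean inhibition across replicates of 60% or more, whatever share of single replicates reaches that level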
KKLEB tox: counter-screen for CF NF-kB inhibitors: cytotoxicity. 0.36% of 360,000 active. activity change (cytotoxicity), % at 5 µM. AID 602141. KKLEB CF airway cells viability, ATPlite luminescence, overnight; hits give low values; cells stimulated with P. aeruginosa culture filtrate;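 active = corrected activity change at or below -50% at 5 µM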
HIF-2a block: HIF-2a inhibition; 786-0 RCC cells HIF-2a reporter, luciferase luminescence, overnight; inhibition, % at 18.8 µM; 0.72% of 360,000 active; AID 624352;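 active = inhibition of the luminescence signal of 40% or more relative to plate controls, in a single-dose primary screen at 18.75 µM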
CF NFkB block: inhibitors of cystic fibrosis induced NF-kB; KKLEB NF-kB-GFP reporter, PAF-induced, GFP fluorescence overnight; inhibition, % at 5 µM; 0.86% of 360,000 active; AID 588850;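 active = at least 50% inhibition at 5 µM, scaled per plate between neutral and stimulator controls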;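 also: PAF is a Pseudomonas aeruginosa culture filtrate used as stimulus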
Peg3 prom inh: reduces Peg3 promoter-driven luciferase expression in HeLa; HeLa PEG-Prom luciferase reporter, luminescence, overnight; inhibition, % at 20 µM; 1.7% of 360,000 active; AID 588405;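 active = inhibition of at least 50% at 20 µM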
Shn3 3UTR inh: inhibitors of Schnurri-3 3'UTR reporter in osteoblasts; Clone20 osteoblast Shn3 3'UTR firefly luciferase, 24 h; inhibition, % at 12.5 µM; 0.52% of 360,000 active;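 active = mean inhibition of at least 75% with every replicate also reaching 75%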
Large screens that a line does not name were inactive.

N#Cc1c(N)nc(SCC(=O)NC2CCCCC2)c(C#N)c1-c1ccc(Cl)cc1	Peg3 prom inh 73.9
Cc1ccsc1C(=O)Nc1ccc(S(=O)(=O)N2CCOCC2)cc1	none
COC(=O)c1ccc(CN(C)S(=O)(=O)c2cccs2)cc1	none
COc1ccc(CCC(=O)Nc2ccc(OC)c(S(=O)(=O)N3CCCCC3)c2)cc1	none
O=C(Nc1ccncc1NC(=O)c1cccc([N+](=O)[O-])c1)c1cccc([N+](=O)[O-])c1	Peg3 prom inh 58.1
O=C(CCOc1ccccc1)Nc1ccnn1C1CCN(C(=O)CCC(F)(F)F)CC1	none
C[n+]1c2n(c3ccccc31)N=C(c1ccc(-c3ccccc3)cc1)CS2	TRPM1 prom inh 81.5
O=[N+]([O-])c1cccc(-c2csc(N/N=C/c3cccc(O)c3)n2)c1	Peg3 prom inh 101.8
CC(=O)OC[C@]12CC[C@H]3[C@@](C)(CC[C@H]4C(C)(C)CCC[C@]34C)[C@@H]1CC(C1=CC(=O)OC1O)O2 (stereo partly drawn)	KKLEB tox -80.9, HIF-2a block 88.9, CF NFkB block 92.2, Peg3 prom inh 105.3, Shn3 3UTR inh 98.1 (no result: TRPM1 prom inh)
Nc1cc(N)c(OCC(F)(F)F)cc1OCC(F)(F)F	TRPM1 prom inh 65
O=C(O)c1cc2c(s1)-c1ccccc1CC2	none
COc1ccccc1CNc1nc(NCc2ccc(C(C)C)cc2)c2sccc2n1	Peg3 prom inh 95, Shn3 3UTR inh 88 (no result: TRPM1 prom inh)
Cc1ccccc1OCC(=O)N/N=C/c1ccc([N+](=O)[O-])o1	TRPM1 prom inh 79
O=C(NNC(=O)c1ccccc1OCc1ccccc1Cl)c1csc(N2CCOCC2)n1	none
NC(Cc1ccc(C(F)(F)F)cc1)c1csc(NC(=O)Nc2ccccc2)n1 (stereo not drawn)	Peg3 prom inh 94 (no result: TRPM1 prom inh)
CC(C)NC1=C(Cl)C(=O)c2ccccc2C1=O	TRPM1 prom inh 80, CF NFkB block 50
COc1ccc(CCNC(=O)c2cc([N+](=O)[O-])ccc2N2CCOCC2)cc1	none
CCOC(=O)C1=C(COC(=O)CCOc2ccc(C)cc2)NC(=O)NC1C (stereo not drawn)	Peg3 prom inh 56
O=C(NC(=S)NCCc1ccccc1)c1cccc(Cl)c1	none
Cc1nc(N)nc(N)c1-c1ccc(Cl)c(Cl)c1	none
Cc1ccc(C(=O)OCC(=O)NC(=O)NCc2ccccc2)cc1C	none
Cc1cc(C)cc(S(=O)(=O)c2cn(C)c3cc(N4CCN(C)CC4)c(F)cc3c2=O)c1	Peg3 prom inh 99.6
CCNc1nc(-c2sc(NC(=O)C(C)(C)C)nc2C)c(-n2cc(-c3ccccc3)nn2)s1	none (no result: TRPM1 prom inh, KKLEB tox, CF NFkB block, Peg3 prom inh, Shn3 3UTR inh)
COc1cccc(/C=N/NC(=O)c2cc3cc([N+](=O)[O-])ccc3s2)c1O	TRPM1 prom inh 77, Peg3 prom inh 84, Shn3 3UTR inh 91
Oc1ccc(N=Nc2ccccc2)cc1	none
CN1CCN(c2ccc(S(=O)(=O)N3CCCCC3)cc2NC(=O)/C=C/c2ccc(Cl)c([N+](=O)[O-])c2)CC1	Peg3 prom inh 104
CCN(CC)CCCNc1nc2ccccc2[nH]1	none
CC(O)(CC(=O)CC(=O)c1ccccc1)c1ccccc1 (stereo not drawn)	Peg3 prom inh 52
COC(=O)C1C(C(=O)OC)C1(c1ccccc1)c1ccccc1 (stereo not drawn)	none
COC(=O)C1CCN(C(=O)COC(=O)CCc2nc3ccccc3c(=O)[nH]2)CC1	none
CCC1(CC)NC(=O)N(CC(=O)OCC(=O)Nc2cc(OC)ccc2OC)C1=O	none
CCOC(=O)c1cnc(-n2nc(C)cc2C)nc1NCc1ccc2c(c1)OCO2	Shn3 3UTR inh 93.6
CSc1ccc(/C=C/C(=O)OCC(=O)N2CCN(S(=O)(=O)c3ccc(C)cc3C)CC2)cc1	none (no result: TRPM1 prom inh)
O=C(/C=C/c1ccc([N+](=O)[O-])s1)N1CCN(c2ccccc2)CC1	none

From PubChem BioAssay
